Assay outcomes: PubChem BioAssay, National Center for Advancing Translational Sciences (NCATS)
An excerpt weighted towards active compounds, which were near 12% of everything screened.
JMJD2A Tudor = qHTS Assay for Inhibitors of JMJD2A-Tudor Domain | Lysine-specific demethylase 4A (Homo sapiens), O75164 | AlphaScreen JMJD2A-Tudor / H3K4me3 peptide binding | Potency, µM (titrated, usually from 114 µM), for inactives: top-dose activity change, negative = inhibition, hits mostly inhibitors | hit rate 4.4% among 390,000 | AID 504339, 2011; further: potency means the concentration at half of the fitted maximal effect; on the % scale 0 is the no-effect control and ±100 the full control effect; nearly all actives have a fitted effect of over 50% in size
HP1b binding inh = HTS for Inhibitors of HP1-beta Chromodomain Interactions with Methylated Histone Tails | AID 540317, 2011 | AlphaScreen HP1-beta / biotin-H3K9me3 peptide binding | hit rate 0.56% among 390,000 | Potency, µM (titrated, usually from 114 µM), for inactives: top-dose activity change, negative = inhibition, usual class: inhibitors | Chromobox protein homolog 1 (Homo sapiens), P83916; further: potency means the concentration at half of the fitted maximal effect; nearly all actives have a fitted effect of over 70% in size
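HP1-beta protein (50 nM final) preincubated 30 min at room temperature with biotinylated H3(1-18)K9me3 peptide (50 nM) in PBS pH 7.4, 0.01% Tween-20, then compound added for 30 min. AlphaScreen streptavidin donor/nickel chelate acceptor beads (10 ug/mL final), 30 min dark, luminescence read.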
PI5P4K alpha inh = qHTS for Inhibitors of phosphatidylinositol 5-phosphate 4-kinase (PI5P4K) | Phosphatidylinositol 5-phosphate 4-kinase type-2 alpha (Homo sapiens), P48426 | PI5P4Kalpha enzyme, ADP-Glo luminescence, 60 min; active compounds read low | max response, % | hit rate 1.2% among 330,000 | AID 652105, 2013; active means max response of -50% or lower; inconclusive means between -30% and -50%; inactive means -30% or higher; further: value at the top dose of about 77 µM; on the % scale 0 is the no-effect control and ±100 the full control effect
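Compounds were pin-transferred onto PI5P4Kalpha and substrate in HEPES pH 7.4 buffer with EGTA, CHAPS and 5% DMSO. ATP (5 microM final) started the reaction, which ran 60 minutes at room temperature before ADP-Glo detection.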
BAZ2B block = qHTS Assay for Inhibitors of BAZ2B. Potency, µM (doses to about 114 µM), without a hit: top-dose activity change, negative = inhibition, most hits filed as inhibitors. AID 504333, 2011. AlphaScreen BAZ2B-H3K14Ac peptide displacement. hit rate 4.4% among 360,000; further: potency means the concentration at half of the fitted maximal effect; on the % scale 0 is the no-effect control and ±100 the full control effect; nearly all actives have a fitted effect of over 60% in size
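Complex of BAZ2B and biotin-H3K14Ac (50 nM apiece) forms over 30 min at RT, then faces library compounds up to 110 uM for another 30 min; AlphaScreen beads added, 20 min dark incubation, luminescence read.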
PLK1 PBD block = qHTS for Inhibitors of PLK1-PDB (polo-like kinase 1 - polo-box domain): Primary Screen; Serine/threonine-protein kinase PLK1 (Homo sapiens), P53350; Plk1 PBD binding of FITC phosphopeptide, fluorescence polarization; Potency, µM, inactives show max response, negative = inhibition, actives largely listed as inhibitors; hit rate 2.8% among 360,000; AID 720504, 2013; further: potency means the concentration at half of the fitted maximal effect; series mostly up to about 57 µM; on the % scale 0 is the no-effect control and ±100 the full control effect; nearly all actives have a fitted effect of over 65% in size
Target sequence (P53350 whole entry, looked up, the tested form may be a part): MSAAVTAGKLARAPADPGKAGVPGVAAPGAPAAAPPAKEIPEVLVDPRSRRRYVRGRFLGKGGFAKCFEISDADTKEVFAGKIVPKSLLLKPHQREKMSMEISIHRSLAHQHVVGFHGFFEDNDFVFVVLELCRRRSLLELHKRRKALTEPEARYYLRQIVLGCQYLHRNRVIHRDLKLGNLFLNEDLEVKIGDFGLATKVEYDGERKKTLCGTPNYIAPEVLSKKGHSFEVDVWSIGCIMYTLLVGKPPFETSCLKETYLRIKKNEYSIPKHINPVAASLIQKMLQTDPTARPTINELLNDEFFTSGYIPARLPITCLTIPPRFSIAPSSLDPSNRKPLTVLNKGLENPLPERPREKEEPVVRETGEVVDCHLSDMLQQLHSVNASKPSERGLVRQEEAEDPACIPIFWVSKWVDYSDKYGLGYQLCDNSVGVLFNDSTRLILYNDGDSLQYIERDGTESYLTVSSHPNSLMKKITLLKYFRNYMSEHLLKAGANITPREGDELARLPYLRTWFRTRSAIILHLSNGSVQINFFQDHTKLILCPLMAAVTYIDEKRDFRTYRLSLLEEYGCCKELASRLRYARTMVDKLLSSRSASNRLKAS
G9a inh = qHTS Assay for Inhibitors of Histone Lysine Methyltransferase G9a; Histone-lysine N-methyltransferase EHMT2 (Homo sapiens), Q96KQ7; G9a H3K9 monomethylation, AlphaScreen, 2 h; Potency, µM (series often up to 102 µM), for the others: at the top dose activity, negative = inhibition, hits mostly inhibitors; hit rate 8.8% among 350,000; AID 504332, 2011; further: potency means the concentration at half of the fitted maximal effect; on the % scale 0 is the no-effect control and ±100 the full control effect; nearly all actives have a fitted effect of over 75% in size
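AlphaScreen detection with an anti-monomethyl H3K9 antibody quantified product after a 2 h room-temperature reaction containing 500 nM biotinylated H3K9 peptide, 20 µM SAM and 20 nM enzyme, which had been preincubated 15 min with compound.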
Active calls of the source: *; ? = inconclusive; . = not tested or not shown; ! = not confirmed by another sample; [ ] = dose if it differs, or a comment. Unless noted, the call rests on the fitted dose curve; in most records, active means well fitted curve in the direction sought with a large enough effect; inconclusive means small, poorly fitted or top-dose-only effect, or another doubt; inactive means no such curve, though single readings can be large; an effect the other way counts as inactive or inconclusive.

SMILES	JMJD2A Tudor	HP1b binding inh	PI5P4K alpha inh	BAZ2B block	PLK1 PBD block	G9a inh
COc1ccc(OCC(=O)N2CCN(C3CCC(c4ccccc4)CC3)CC2)cc1 (stereo unspecified)	20µM*	?	7	50µM*	-10%	?
CCOc1ccc(CN(CCc2ccc3c(c2)OCO3)Cc2ccc(C)cc2)cc1	6.3µM*	?	.	?	.	?
O=C1NCCOC(=O)[C@H](Cc2ccc(F)cc2)CC/C=C/C[C@H]1CC(=O)N(CCO)Cc1ccccc1	-14%	28%	1	.	-14%	.
Clc1ccc(Cn2ccnc2)cn1	-24%	13%	-4	-7%	-23%	-25%
CCOC(=O)[C@]12Cc3cc(OC)c(OC)cc3[C@H]1N(Cc1ccccc1)C(=O)c1ccccc12	-26%	20%	0	.	-11%	.
Cc1cc(O)cc2c1O[C@@](C)(CCC[C@@H](C)CCC[C@@H](C)CCCC(C)C)CC2	?	14%	44	12%	-5%	6%[59 µM]
CCN(CC)C(=O)c1ccc(NC(=O)CSc2nnnn2-c2cc(OC)ccc2OC)cc1	-12%	6%	.	3%	-8%	11%[12.7 µM]
O=C(N/N=C/c1c(O)n(Cc2ccc(F)cc2)c(=S)[nH]c1=O)c1ccncc1	100µM*	13%	?	79µM*	-23%	.
COC(=O)C(C)Oc1ccc(Cc2ncc(C(F)(F)F)cc2Cl)cc1 (stereo unspecified)	56%	117%	-2	80%	-7%	4%[2.33 µM]
CN1CCN(c2ccccc2NC(=O)c2ccc(-c3ccc(Cl)c(Cl)c3)o2)CC1	50µM*	-2%	-3	-7%	4%	49%
COCCNC(=O)Cn1cc(C(=O)c2ccccc2F)c2ccccc21	-11%[57.1 µM]	4%	-6	-10%	30µM*	?
COc1ccc2c(c1)[C@@]13CCCCC1[C@@H](C2)N(C)CC3 (stereo partly specified)	.	.	.	.	.	-37%[2.33 µM]
C=C1C(O)[C@@H]2O[C@]3(CC[C@H](/C=C/C(C)[C@@H]4CC(C)=CC5(O[C@H](C[C@@](C)(O)C(=O)O)CCC5O)O4)O3)CC[C@H]2O[C@@H]1C(O)CC(C)[C@H]1OC2(CCCCO2)CCC1C (stereo partly specified)	-7%	22%	-1	.	-17%	.
N#Cc1cccc(NC(=O)N2CCCC3(CCN(C(=O)Oc4ccccc4)CC3)C2)c1	.	.	.	.	.	-3%[12.7 µM]
CCC1C(c2cc(OC)c(OC)c(OC)c2)c2cc3c(cc2OC1N1CCCC1)OCO3 (stereo unspecified)	?	?	-2	.	3%	.
Fc1ccccc1N1CCN(Cc2ccc3c(c2)OCO3)CC1	3.5µM*	?	0	35µM*	-5%	7.9µM*
Cn1cccc1CN1CCN(C(=O)COc2ccccc2)CC1	7.1µM*	?	-10	45µM*	1%	?
CC(N)c1cccc(Cl)c1Cl (stereo unspecified)	.	.	.	.	.	8%[59 µM]
O=C(NC(=O)c1c(F)cccc1F)Nc1cc(Cl)c(OC(F)(F)C(F)C(F)(F)F)cc1Cl (stereo unspecified)	.	.	.	.	.	1%[12.7 µM]
CCOc1ccccc1OCCCCN1CCCC1	32µM*	?	2	?	0%	?
Cc1cccc(C2=NCC(=O)N(CC(=O)NCc3ccco3)c3sc4c(c32)CCCC4)c1	50µM*	-22%	.	45µM*	-11%	?
CCOc1cccc(C2NCc3ccccc3-n3cccc32)c1O (stereo unspecified)	?	-33%	-9	?	0%	?
Cc1ccc(/C=C2/C(=O)NC(=O)N(C)C2=O)cc1	-14%	20%	-2	-33%	11µM*	-26%[59 µM]
O=C1NC(=O)C(Nc2ccccc2)C(=O)N1	-8%	28%[57 µM]	9	.	-25%	.
CCN(CC)c1ccc(CNCCc2ccc(F)cc2)cc1	?	-17%	2	45µM*	-12%	13µM*
SMILES	JMJD2A Tudor	HP1b binding inh	PI5P4K alpha inh	BAZ2B block	PLK1 PBD block	G9a inh
CC(=O)[C@@]1(O)CC[C@H]2C3CCC4=CC(=O)CC[C@]4(C)C3CC[C@@]21C (stereo partly specified)	.	.	.	.	.	3%[12.7 µM]
O=C(COc1ccc(Br)cc1)N1CCN(Cc2ccc3c(c2)OCO3)CC1	8.9µM*	?	1	50µM*	-8%	.
COc1ccc(Nc2nc(N)nc(CSc3nc4ccccc4s3)n2)cc1	?	-16%	.	-35%	.	?
COc1ccccc1N=Nc1ccc(N)c(C)c1	45µM*	?	5	35µM*	-13%	24%[2.33 µM]
C=CCc1cc(C)ccc1OCCCC(C(=O)OCC)C(=O)OCC	3%	167%	5	169%	-28%	112%[59 µM]
O=C(O)C1Sc2[nH]c(=O)sc2C2c3cc(Cl)ccc3OC(=O)C12 (stereo unspecified)	?	-16%	?	?	?	28µM*
COc1ccc(OC)c(CN2CCN(C(=O)Cc3ccccc3)CC2)c1	18µM*	?	5	?	-3%	5µM*
O=C(/C=C/c1ccc(F)cc1)NC(=S)N1C[C@H]2C[C@H](C1)c1cccc(=O)n1C2	-29%	16%	-9	-8%	-20%	-16%
COc1ccccc1CN1CCN(C(=O)COc2cccc(C)c2)CC1	32µM*	?	2	50µM*	-7%	?
Cc1cccc(OCC(=O)N2CCN(CCc3ccccn3)CC2)c1	-3%	35%	.	-22%	.	1%[59 µM]
C=C(C)[C@]12C[C@@H](C)[C@@]34OC(Cc5ccccc5)(O[C@@H]1[C@@H]3C=C(COC(=O)Cc1cc(I)c(O)c(OC)c1)C[C@]1(O)C(=O)C(C)=C[C@@H]41)O2	.	.	.	.	.	-4%[59 µM]
COc1cccc(N2C(=O)NC(=O)/C(=C/c3ccc4c5c(cccc35)CC4)C2=O)c1	.	.	.	50µM*	.	10µM*
Cc1oc(-c2ccccc2Cl)nc1CN1C(=O)CN=C(c2ccccc2)c2ccccc21	?	4%	2	?	3%	40µM*
O=C(CCN1CCCCC1)Nc1ccc(Br)cc1C(=O)c1ccccc1	-16%	25%	-1	4%	0%	1%[2.33 µM]
Cc1ccc(N2C(=O)NC(=O)/C(=C\c3cccn3C(C)(C)C)C2=O)cc1	-16%	42%	-2	-1%	?	?
